# Assay results published in PubChem BioAssay (NCI).
# Compounds without any hit were thinned out: in the full panel of roughly 83,000, 20% have a hit.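 Note: values are percent growth. 100 is the growth of untreated cells, values between 100 and 0 indicate rising inhibition; between -100 and 0 indicates cell death.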 Unmarked numbers belong to inactive results. The calls were made as follows: active = growth percent below 10; inactive = the rest.
# Tested on: HS 578T breast
# Assay: NCI-60 one-dose screen, 48 h (100 = growth as untreated, 0 = no growth, -100 = all killed)
# Details: 10 µM unless noted
row,Compound,growth
1,COC(=O)Nc1nc2ccc(C(=O)c3ccccc3N(C)C3COC3)cc2[nH]1,22.5%
2,CCOP1(=O)CC(C)=C(Cl)C(P(=O)(O)O)C1 (configuration not stated),107%
3,CCCCCCCCC1OC1CCCCCCCC(=O)O (configuration not stated),98.6%
4,CC(O)CN(CC(C)O)N(CC(C)O)CC(C)O (configuration not stated),108%

# Tested on: NCI/ADR-RES ovarian
# Assay: as above
# Details: 10 µM unless noted
row,Compound,growth
1,CC(C)(CNC1CCCCC1)OC(=O)c1ccccc1,103%
2,COC(=O)c1ccc2[nH]c(O)c(C(=Nc3ccc(N(C)C(=O)CN4CCN(C)CC4)cc3)c3ccc4c(c3)OCO4)c2c1,104%
3,O=C(/C=C\c1ccc(NCc2ccc(C(=O)O)cc2)cc1)CCl,100%
4,CCCCCCC(C)N(CC(C)(C)O)C(=O)c1ccc([N+](=O)[O-])cc1 (configuration not stated),85.7%
5,C=CN(C)S(C)(=O)=O,20.1%
6,CCCCCCC(C(=O)OCC)(C(=O)OCC)C1CCCCCC1,106%
7,CCOC(=O)NC1=NCC(C)(C)S1,103%
8,Cc1ccc2c(c1)C(=O)CCS2,111%
9,S=C(N/N=C/c1cc(Cl)cc(Cl)c1)NC12CC3CC(CC(C3)C1)C2,77%
10,COC(=O)C(N)CC(C)C (configuration not stated),106%
11,O=C(Nc1ccc(Cl)c(Cl)c1)O/N=C\c1c(Cl)ccc([N+](=O)[O-])c1Cl,16.5%
12,O=C(/C=C/c1ccc(Cl)cc1)c1ccc(Cl)cc1,99.3%
13,O=C(Nc1cccc(Cn2c(=O)[nH]c3ccc(Oc4ncccn4)cc3c2=O)c1)c1cccc(F)c1,104%
